This is an account of results in PubChem BioAssay (NCATS).

SMILES strings stand for the structures. Results filed as inconclusive are left out. A number with no mark means an inactive call. Calls of active or inactive are those of the source. Calls come from the whole dose curve; as a rule, active = well fitted activation curve with a large enough effect; inconclusive = small, poorly fitted or top-dose-only effect; inactive = no such curve, though single readings can be large or run the other way.
Potency is the fitted concentration of half-maximal effect.

In this assay the target is Cellular tumor antigen p53 (Homo sapiens) (UniProt P04637). The assay is described as follows: Primary qHTS for small molecule compounds that upregulate eGFP-tagged delta133p53alpha (in N-terminal) cells. (AID 2060322).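 For activation: cells pre-induced with doxycycline then dosed without doxycycline; series mostly up to about 56 µM; 0% = DMSO vehicle and 100% = reference activator.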 Note: nearly all actives have a fitted effect of over 75% in size. The note with it: NCI-H358 eGFP-delta133p53alpha fluorescence, 24 h; activation: hits give high values. Summed up: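 NCI-H358 cells pre-induced 24 h with 10 ng/ml doxycycline for eGFP-delta133p53alpha, plated dox-free and exposed 24 h at 37C to titrated compounds. Fixed, Hoechst-stained; gated GFP peak intensity by laser scanning cytometry, normalized to DMSO (0%) and 57.5 uM 5-azacytidine (100%).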
Cellular tumor antigen p53 (Homo sapiens), sequence (P04637 whole entry, looked up): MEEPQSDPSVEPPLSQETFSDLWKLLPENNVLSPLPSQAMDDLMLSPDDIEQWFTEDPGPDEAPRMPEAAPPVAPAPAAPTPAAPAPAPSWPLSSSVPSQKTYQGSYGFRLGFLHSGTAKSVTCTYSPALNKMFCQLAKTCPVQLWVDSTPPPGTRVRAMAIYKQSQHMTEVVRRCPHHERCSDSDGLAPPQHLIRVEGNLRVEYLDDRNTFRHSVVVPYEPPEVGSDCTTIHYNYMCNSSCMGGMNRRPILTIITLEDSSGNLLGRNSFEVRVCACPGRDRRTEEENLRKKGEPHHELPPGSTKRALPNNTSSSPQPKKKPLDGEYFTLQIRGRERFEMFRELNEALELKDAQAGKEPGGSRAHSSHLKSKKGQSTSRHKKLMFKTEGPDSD
As to `CCC(C=C[C@@H]1OC(=O)C=C[C@H]1C)=C[C@H](C)CC=CC(C)=C[C@@H](C)C(=O)[C@@H](C)[C@H](O)[C@@H](C)CC(C)=CC(=O)O`, the Potency was 287 nM (active). For the compound `CN[C@H](CC(C)C)C(=O)N[C@H]1C(=O)N[C@@H](CC(N)=O)C(=O)N[C@@H]2C(=O)N[C@H]3C(=O)N[C@H](C(=O)N[C@H](C(=O)O)c4cc(O)cc(O)c4-c4cc3ccc4O)[C@H](O)c3ccc(c(Cl)c3)Oc3cc2cc(c3O[C@@H]2O[C@H](CO)[C@@H](O)[C@H](O)[C@@H]2O[C@H]2C[C@](C)(N)[C@H](O)[C@H](C)O2)Oc2ccc(cc2Cl)[C@H]1O`, the activation was 4.73%. The same measure, in the same setting: under `CC(C)(Oc1ccc(Cl)cc1)C(=O)OCCCOC(=O)C(C)(C)Oc1ccc(Cl)cc1` stands -6.69%. On the same count and under the same terms, under `NCCNCCNCCN` stands -9.6%; under `Cc1cn([C@H]2C[C@H](F)[C@@H](CO)O2)c(=O)[nH]c1=O`, 0.837%. Same read-out and setting: under `COC(=O)C(c1ccccc1Cl)N1CCc2sccc2C1` (centres undefined) stands 10.7%. As to `CC1CCC2(OC1)OC1CC3C4CCC5C[C@@H](O[C@@H]6O[C@H](CO[C@@H]7OC[C@@H](O)[C@H](O)[C@H]7O)[C@H](O)[C@H](O)[C@H]6O)CC[C@]5(C)C4CC[C@]3(C)C1C2C` (some centres undefined), the activation is 8.4%.

Turning to `C[N+]1(C)CCC(=C(c2ccccc2)c2ccccc2)CC1`, the activation was 28.8%. Same read-out and setting: under `C[C@]12C=CC(=O)N[C@@H]1CC[C@H]1[C@H]3CC[C@@H](C(=O)Nc4cc(C(F)(F)F)ccc4C(F)(F)F)[C@@]3(C)CC[C@@H]12` stands 9.28%.
